Most compounds without a hit are left out; they make up all but 1.2% or so of the library.
mIDH1 inhibitor – qHTS for Inhibitors of mutant isocitrate dehydrogenase 1 (IDH1): qHTS; IDH1-R132H enzyme, NADPH consumption, diaphorase/resazurin fluorescence; Isocitrate dehydrogenase [NADP] cytoplasmic (Homo sapiens), O75874; 390,000 tested, 0.093% active; Potency, µM (top dose mostly 76.6 µM), usual class: inhibitors; also: nearly all actives have a fitted effect of over 65% in size
Target sequence (O75874 whole entry R132H, stated change not applied): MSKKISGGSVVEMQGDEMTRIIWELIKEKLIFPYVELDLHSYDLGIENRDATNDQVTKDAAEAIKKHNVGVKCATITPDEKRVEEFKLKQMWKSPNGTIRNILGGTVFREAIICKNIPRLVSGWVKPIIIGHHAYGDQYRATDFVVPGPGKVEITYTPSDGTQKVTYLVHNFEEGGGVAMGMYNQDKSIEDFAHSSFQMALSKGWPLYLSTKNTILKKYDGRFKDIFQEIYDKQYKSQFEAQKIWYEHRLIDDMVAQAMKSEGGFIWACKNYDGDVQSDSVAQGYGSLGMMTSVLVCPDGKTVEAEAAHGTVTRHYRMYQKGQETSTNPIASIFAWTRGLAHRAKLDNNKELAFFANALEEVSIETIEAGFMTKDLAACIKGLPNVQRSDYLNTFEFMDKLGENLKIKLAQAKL
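IDH1-R132H (0.5 ug/mL) preincubated 30 min with compound, then NADPH (0.016 mM) and alpha-KG (2 mM) added; 80 min at RT, pH 7.5. Remaining NADPH coupled via diaphorase/resazurin to fluorescence (540/590 nm); concentration-response curves normalized to no-enzyme control.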
TrxR1 substrate – qHTS Assay for Substrates of Mammalian Selenoprotein Thioredoxin Reductase 1 (TrxR1): qHTS; Thioredoxin reductase 1, cytoplasmic (Rattus norvegicus), O89049; Potency, µM (doses to about 114 µM); purified TrxR1 substrate turnover, NADPH consumption readout; 390,000 tested, 0.01% active; also: nearly all actives have a fitted effect of over 50% in size
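Rat TrxR1, dispensed at 90 nM, was prereduced with 400 uM NADPH (final) for 5 min at ~22 deg C, then incubated with compound 15 min before 400 uM selenite. A first-read NADPH fluorescence drop versus no-compound background flagged substrates.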
rTrxR1 inhibitor – qHTS Assay for Inhibitors of Mammalian Selenoprotein Thioredoxin Reductase 1 (TrxR1): qHTS | recombinant rTrxR1, NADPH fluorescence consumption, selenite substrate | Potency, µM (series often up to 114 µM), actives largely listed as inhibitors | Thioredoxin reductase 1, cytoplasmic (Rattus norvegicus), O89049 | 390,000 tested, 1% active; also: nearly all actives have a fitted effect of over 65% in size
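Rat TrxR1 (90 nM in the dispensed reagent) was pre-reduced with 400 uM NADPH for 5 min at room temperature, then incubated with compound for 15 min. After 400 uM selenite was added, NADPH fluorescence (Ex 340/Em 450 nm) was followed for 8 min.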
GLS inhibitor – qHTS for Inhibitors of Glutaminase (GLS) | Glutaminase kidney isoform, mitochondrial (Homo sapiens), O94925 | GLS enzymatic activity, qHTS titration | Potency, µM (series often up to 45.5 µM), usual class: inhibitors | 410,000 tested, 0.21% active | AID 624170, 2012
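Compounds were pin-transferred onto hKGA, after which L-glutamine (1 mM solution) and a detection mix of glutamate oxidase, HRP and Amplex Red were added. Initial and 30 min RT fluorescence reads were collected.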
Numbers stand for hits; [ ] = dose if it differs, or a comment. Calls follow the shape of the dose curve; as a rule, active = well fitted curve in the direction sought with a large enough effect; inconclusive = small, poorly fitted or top-dose-only effect, or another doubt; inactive = no such curve, though single readings can be large; an effect the other way counts as inactive or inconclusive.

`COc1ccc(NC(=O)C(=O)NCCc2csc(-c3ccc(Cl)cc3)n2)cc1OC` gave mIDH1 inhibitor inactive, TrxR1 substrate inactive, rTrxR1 inhibitor inactive and GLS inhibitor inactive.
Screening O=C(COC(=O)/C=C/c1cccs1)Nc1nc(-c2ccccc2)cs1 returned mIDH1 inhibitor inactive, TrxR1 substrate inactive, rTrxR1 inhibitor 56.2µM and GLS inhibitor inactive.
`COc1ccc([C@H]2CC(=O)C=C(c3ccc(Cl)c(C(F)(F)F)c3)C2)cc1` gave mIDH1 inhibitor inactive, TrxR1 substrate inactive, rTrxR1 inhibitor inactive and GLS inhibitor inactive.
Screening Cc1nc2c(-c3ccccc3)c(C)nn2c(C)c1CCC(=O)Nc1ccccc1F returned mIDH1 inhibitor inconclusive, TrxR1 substrate inactive, rTrxR1 inhibitor inactive and GLS inhibitor inactive.
For CC(C)(C)C1=CC(=O)C(=O)C(C(C)(C)C)=C1 the results were mIDH1 inhibitor inactive, TrxR1 substrate inactive, rTrxR1 inhibitor inactive and GLS inhibitor 5.6µM.
Screening COCc1cc(=O)n2[nH]c(N)nc2n1 returned mIDH1 inhibitor inactive, TrxR1 substrate inactive, rTrxR1 inhibitor inactive and GLS inhibitor 8.9µM.
`COc1cc([C@@H]2c3cc4c(cc3[C@@H](O[C@@H]3O[C@H]5CO[C@H](C)O[C@H]5[C@H](O)[C@@H]3O)[C@H]3COC(=O)[C@H]23)OCO4)cc(OC)c1OP(=O)(O)O` gave GLS inhibitor inactive.
For COc1ccc(NC(=O)CSc2nc(-c3ccccc3)[nH]c2-c2ccccc2)cc1OC the results were mIDH1 inhibitor inactive, TrxR1 substrate inactive, rTrxR1 inhibitor inactive and GLS inhibitor inactive.
`Cn1cnc([N+](=O)[O-])c1S(=O)(=O)c1ccc(Cl)cc1` gave mIDH1 inhibitor inactive, TrxR1 substrate inactive, rTrxR1 inhibitor 0.32µM and GLS inhibitor inactive.
Screening COC(=O)C1=C(C)NC(=O)/C1=C\N(C)C returned mIDH1 inhibitor inactive, TrxR1 substrate inactive, rTrxR1 inhibitor 15.8µM and GLS inhibitor inactive.
Cc1ccccc1C(=O)N1CCC(C(=O)N2CCN(c3ncccn3)CC2)CC1 was read as mIDH1 inhibitor inactive, TrxR1 substrate inactive, rTrxR1 inhibitor inactive and GLS inhibitor inactive.
`O=C(Oc1ccc(N(C(=O)c2ccncc2)S(=O)(=O)c2cccs2)cc1)c1ccncc1` gave mIDH1 inhibitor inactive, TrxR1 substrate inactive, rTrxR1 inhibitor 40µM and GLS inhibitor inactive.
`Cc1cc(C)c(NC(=O)COCc2cc(-c3cccs3)on2)c(C)c1` gave mIDH1 inhibitor inactive, TrxR1 substrate inactive, rTrxR1 inhibitor inactive and GLS inhibitor inactive.
`CCc1ccccc1-n1nnc(-c2nsc(NC(=O)c3ccc(C)c(C)c3)n2)c1C` gave mIDH1 inhibitor inactive, TrxR1 substrate inactive, rTrxR1 inhibitor inactive and GLS inhibitor inactive.
Cc1cc(C)cc(NC(=O)Oc2ccccc2N2CCCCC2)c1 was read as mIDH1 inhibitor inactive, TrxR1 substrate inactive, rTrxR1 inhibitor inactive and GLS inhibitor 10µM.
Screening COc1cc2c(NC3CCN(C)CC3)nc(N3CCCN(C)CC3)nc2cc1O returned TrxR1 substrate inactive and rTrxR1 inhibitor inactive.
For O=C(NCc1ccccc1Cl)c1csc([C@@H]2O[C@H](CO)[C@H](O)[C@H](O)[C@H]2O)n1 the results were GLS inhibitor inactive.
For COc1cc(/C=N/NC(=O)c2cc(-c3ccco3)nc3ccccc23)cc(OC)c1O the results were mIDH1 inhibitor inactive, TrxR1 substrate inactive, rTrxR1 inhibitor 13µM and GLS inhibitor inactive.
For CC(NC(=O)/C=C/c1ccco1)c1nc2ccccc2n1Cc1ccccc1F (stereo not drawn) the results were mIDH1 inhibitor inactive, TrxR1 substrate inactive, rTrxR1 inhibitor 50µM and GLS inhibitor inactive.
`CN1C(=O)C(O)(CC(=O)/C=C/c2ccco2)c2cc(Br)ccc21` (stereo not drawn) gave mIDH1 inhibitor inactive, TrxR1 substrate inactive, rTrxR1 inhibitor 16µM and GLS inhibitor inactive.
CCCC(=O)Nc1nnc(S(=O)(=O)N(C)Cc2ccco2)s1 was read as mIDH1 inhibitor inactive, TrxR1 substrate inactive, rTrxR1 inhibitor 39.8µM and GLS inhibitor inconclusive.

Screening results from PubChem.
